The source of these data is PubChem BioAssay (Tox21).

Structures are written as SMILES. Unmarked numbers belong to inactive results. Inconclusive results are not listed. The source made the active and inactive calls. Unless noted, calls follow the shape of the full dose curve.

Assay [1] is described as follows: Nuclear factor erythroid 2-related factor 2/antioxidant responsive element (Nrf2/ARE) small molecule agonists: qHTS cell viability counter screen in human keratinocytes (AID 1919968; active = well fitted curve in the direction sought with a large enough effect in the repeat runs; an effect the other way counts as inactive or inconclusive; also: nearly all actives have a fitted effect of over 55% in size). The procedure, abridged:
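Viability counter-screen: KeratinoSens reporter cells, DMSO-delivered compounds, 23 h at 37 C, CellTiter-Fluor fluorescence.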
In general terms: In qHTS, concentration-response curves come from the screen itself.

A short description of assay [2]: Nuclear factor erythroid 2-related factor 2/antioxidant responsive element (Nrf2/ARE) small molecule agonists: luciferase reporter gene qHTS assay in human keratinocytes (AID 1919969). Also: nearly all actives have a fitted effect of over 35% in size. Also: potency is read from the fitted curve at half-maximal effect.
Assay [3] deals with Gonadotropin-releasing hormone receptor (Homo sapiens) (UniProt P30968). The assay can be described thus: Human gonadotropin-releasing hormone receptor (GnRHR) small molecule agonists, calcium flux assay in GnRHR-HEK293 cells (AID 1920063). Also: nearly all actives have a fitted effect of over 35% in size. The procedure, abridged:
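Tox21-format agonist screen using human GnRHR-expressing HEK293 cells and a fluorescent calcium dye; kinetic 3-min fluorescence reading after compound addition, 15-point concentration series run in triplicate.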
A general note: Calcium assays in cells follow changes in intracellular calcium, usually with a dye or a luminescent sensor.

Assay [4] has as its target KiSS-1 receptor (Homo sapiens) (UniProt Q969F8). Description: Human kisspeptin (KISS1R) small molecule agonists, calcium flux assay in KISS1R-HEK293 cells (AID 1920064; active = well fitted curve in the direction sought with a large enough effect in the repeat runs; an effect the other way counts as inactive or inconclusive). In a few lines:
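Intracellular calcium mobilization in KISS1R-HEK293 cells was recorded by fluorescence (Ex/Em 480/540) for 3 min following compound addition to cells pre-loaded 1 h with calcium dye.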

The nature of assay [5]: G protein-coupled receptor (GPCR) small molecule agonists, calcium flux assay: HEK293 wild type cell line counter screen (AID 1920065). The procedure, abridged:
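In this agonist-mode screen, ATP is the positive control and DMSO the vehicle. Cells grow 18 h before a 1 h dye incubation at 37 C; signal is taken at Ex/Em 480/540 over 3 min.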

The nature of assay [6]: p53 small molecule agonists, cell-based qHTS assay with human liver microsomes: qHTS cell viability counter screen (AID 1963579). Also: nearly all actives have a fitted effect of over 45% in size. In a few lines: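 p53RE-bla cells, 4,000/well, dosed 5 hours after plating, with human liver microsomes (0.5 mg/mL final) plus NADPH (0.5 mg/mL final), 16 hours at 37 C. Viability read as CellTiter-Glo luminescence after 30 min at room temperature.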

The nature of assay [7]: p53 small molecule agonists, cell-based qHTS assay with rat liver microsomes: qHTS cell viability counter screen (AID 1963580). Also: nearly all actives have a fitted effect of over 45% in size. In a few lines:
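Intracellular ATP, by CellTiter-Glo luminescence, defines viability. HCT-116 p53RE-bla cells, 4,000 per well, were compound-treated in the presence of rat liver microsomes and NADPH for 16 h at 37 C.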

Assay [8] is described as follows: p53 small molecule agonists, cell-based qHTS assay: qHTS cell viability counter screen (AID 1963581). Also: nearly all actives have a fitted effect of over 45% in size. In a few lines: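 Compounds are pinned onto HCT-116 p53RE-bla cells and left 16 h at 37 C. Following the reporter FRET read, ATP is quantified by CellTiter-Glo luminescence after 30 min at room temperature.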
Assay [9] deals with 5-hydroxytryptamine receptor 2A (Homo sapiens) (UniProt P28223). Description: 5-hydroxytryptamine receptor 2A (HTR2A) small molecule antagonists, cell-based qHTS assay (AID 1963586). Also: nearly all actives have a fitted effect of over 45% in size. In a few lines:
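Antagonist-mode intracellular calcium assay: DOI (4 nM) added after 5 min compound pre-incubation at room temperature to dye-loaded HTR2A-CHO cells. Fluorescence followed for 3 min, sampled every second.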

The target is the same in assay [10]. The assay can be described thus: 5-hydroxytryptamine receptor 2A (HTR2A) small molecule agonists, cell-based qHTS assay (AID 1963587). Also: nearly all actives have a fitted effect of over 30% in size. The procedure, abridged:
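Kinetic calcium-flux fluorescence (2 min, 1 sec intervals) after compound addition in agonist mode. HTR2A-CHO cells were cultured 18 h, then dye-loaded 1 h at 37 C.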

The target in assay [11] is Muscarinic acetylcholine receptor M1 (Homo sapiens) (UniProt P11229). The assay can be described thus: Cholinergic receptor muscarinic 1 (CHRM1) small molecule antagonists, cell-based qHTS assay (AID 1963588). Also: nearly all actives have a fitted effect of over 40% in size. In a few lines: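 CHRM1-CHO calcium-flux assay, antagonist mode. Cells were seeded 18 h, dye-loaded 1 h at 37 C and given compound for 5 min at RT, then acetylcholine was added at 50nM. FDSS fluorescence was read 3 min; 15 concentrations, three runs.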
Chain of Muscarinic acetylcholine receptor M1 (Homo sapiens) (P11229 whole entry, looked up): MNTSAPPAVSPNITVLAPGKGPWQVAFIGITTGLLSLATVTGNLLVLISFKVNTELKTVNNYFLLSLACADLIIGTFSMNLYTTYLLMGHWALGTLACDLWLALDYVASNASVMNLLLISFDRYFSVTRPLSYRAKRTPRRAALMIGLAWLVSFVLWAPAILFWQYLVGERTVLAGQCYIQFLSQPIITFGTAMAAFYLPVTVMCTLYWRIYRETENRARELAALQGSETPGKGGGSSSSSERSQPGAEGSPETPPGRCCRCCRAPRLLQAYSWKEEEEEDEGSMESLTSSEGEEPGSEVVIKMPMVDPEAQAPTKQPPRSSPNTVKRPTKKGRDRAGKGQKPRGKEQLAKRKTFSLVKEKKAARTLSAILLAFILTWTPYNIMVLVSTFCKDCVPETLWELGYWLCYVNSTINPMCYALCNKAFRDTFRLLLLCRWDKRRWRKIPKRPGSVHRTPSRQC

Assay [12] has the same target. Description: Cholinergic receptor muscarinic 1 (CHRM1) small molecule agonists, cell-based qHTS assay (AID 1963589). Also: nearly all actives have a fitted effect of over 35% in size. The procedure, abridged: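 Stable CHRM1-CHO cells (human receptor) were incubated 18 h, dye-loaded for 1 h at 37 C and exposed to test compounds for agonist activity, with calcium-dependent fluorescence followed kinetically.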
Assay [13] is described as follows: cAMP Responsive Elements (CRE) small molecule agonists, cell-based qHTS assay (AID 1963590). The procedure, abridged: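 FRET-based beta-lactamase readout (LiveBLAzer B/G, 2 h RT) quantified CRE activation in HEK 293T CRE-bla cells after 3 h treatment with DMSO-dissolved compounds.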
A short description of assay [14]: cAMP Responsive Elements (CRE) small molecule antagonists, cell-based qHTS assay (AID 1963591; active = well fitted inhibition curve with a large enough effect in the signal ratio in the repeat runs, not every such curve was filed as active; the % refers to the signal ratio). The procedure, abridged:
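qHTS in CRE-bla HEK 293T cells: compound in DMSO, then 0.25 uM NKH477 (final), 3 h at 37 °C/5% CO2; beta-lactamase FRET read-out after 2 h substrate incubation.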

Assay [15] addresses Beta-2 adrenergic receptor (Homo sapiens) (UniProt P07550). Description: Adrenergic beta2 receptor (ADRB2) small molecule antagonists, cell-based qHTS assay (AID 1963592). Also: series mostly up to about 92 µM; nearly all actives have a fitted effect of over 50% in size. The procedure, abridged: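 Cells (CHO, stable ADRB2 overexpression) incubated 18-20hr at 37C; compounds added from DMSO; agonist mix (1nM isoproterenol, 100uM IBMX, 25uM Ro-20-1724) added; 0.5hr RT; d2-cAMP and anti-cAMP-cryptate added; 1hr RT; 665/615 nm read.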

The target of assay [16] is D(2) dopamine receptor (Homo sapiens) (UniProt P14416). The assay can be described thus: Dopamine D2 receptor (DRD2) small molecule agonists, cell-based qHTS assay (AID 1963594). Also: nearly all actives have a fitted effect of over 35% in size. The procedure, abridged: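 cAMP accumulation in DRD2-HEK293 cells measured by HTRF after 1 h detection; compounds added 10 min before NKH477 (200nM […]) forskolin-analogue stimulation, 30 min at room temperature, with Ro20-1724 present at 0.1 mM final.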
Chain of D(2) dopamine receptor (Homo sapiens) (P14416 whole entry, looked up): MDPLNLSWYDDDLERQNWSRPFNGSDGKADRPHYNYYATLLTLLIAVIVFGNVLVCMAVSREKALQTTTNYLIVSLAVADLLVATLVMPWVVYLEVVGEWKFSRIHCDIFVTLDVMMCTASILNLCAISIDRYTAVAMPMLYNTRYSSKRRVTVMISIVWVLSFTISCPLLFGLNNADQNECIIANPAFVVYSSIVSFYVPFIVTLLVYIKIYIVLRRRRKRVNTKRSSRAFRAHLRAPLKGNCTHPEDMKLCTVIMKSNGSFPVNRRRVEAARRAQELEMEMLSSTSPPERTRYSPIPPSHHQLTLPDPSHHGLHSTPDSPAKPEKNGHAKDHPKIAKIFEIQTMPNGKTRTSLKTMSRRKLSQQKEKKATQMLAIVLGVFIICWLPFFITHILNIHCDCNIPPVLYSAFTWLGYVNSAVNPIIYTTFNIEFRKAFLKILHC

For assay [17] the target is unchanged. Description: Dopamine D2 receptor (DRD2) small molecule antagonists, cell-based qHTS assay (AID 1963595; active = well fitted inhibition curve with a large enough effect in the signal ratio in the repeat runs, with a control signal flat; the % refers to the signal ratio). In a few lines: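 DRD2-HEK293; 0.1 mM Ro20-1724; cpd 10 min RT; NKH477 200 nM + quinpirole 12 nM, 30 min RT; HTRF cAMP (cAMP-d2/anti-cAMP cryptate), 665/620 nm ratio after 1 h.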
The target in assay [18] is Beta-2 adrenergic receptor (Homo sapiens) (UniProt P07550). Description: Adrenergic beta2 receptor (ADRB2) small molecule agonists, cell-based qHTS assay (AID 1963593).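 Also: CHO cells stably overexpressing human ADRB2.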 The procedure, abridged: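 CHO cells stably over-expressing ADRB2 were plated overnight at 37C, then dosed with compounds plus a stimulation mix containing 100uM IBMX and 25uM Ro-20-1724 for 0.5hr at room temperature. cAMP was measured by HTRF competition, 1hr.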
Chain of Beta-2 adrenergic receptor (Homo sapiens) (P07550 whole entry, looked up): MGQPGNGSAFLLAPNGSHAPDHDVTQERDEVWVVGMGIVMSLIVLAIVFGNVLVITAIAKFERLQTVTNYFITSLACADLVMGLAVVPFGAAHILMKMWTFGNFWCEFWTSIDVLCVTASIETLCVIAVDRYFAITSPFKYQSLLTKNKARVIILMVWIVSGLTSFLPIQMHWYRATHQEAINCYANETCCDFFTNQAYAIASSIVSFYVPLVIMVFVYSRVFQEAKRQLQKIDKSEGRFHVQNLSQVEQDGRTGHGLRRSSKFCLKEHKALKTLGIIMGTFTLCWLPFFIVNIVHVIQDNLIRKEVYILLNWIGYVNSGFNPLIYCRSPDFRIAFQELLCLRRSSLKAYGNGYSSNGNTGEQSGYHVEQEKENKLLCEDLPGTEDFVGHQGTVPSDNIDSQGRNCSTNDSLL

The nature of assay [19]: p53 small molecule agonists, cell-based qHTS assay (AID 1963582; active = well fitted activation curve with a large enough effect in the signal ratio in the repeat runs, not every such curve was filed as active; the % refers to the signal ratio). In a few lines:
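Agonist activity was scored from beta-lactamase FRET fluorescence in p53RE-bla cells treated 16 h at 37 C with compounds in DMSO, substrate incubation being 2 h at room temperature.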

Chain of Gonadotropin-releasing hormone receptor (Homo sapiens) (P30968 whole entry, looked up): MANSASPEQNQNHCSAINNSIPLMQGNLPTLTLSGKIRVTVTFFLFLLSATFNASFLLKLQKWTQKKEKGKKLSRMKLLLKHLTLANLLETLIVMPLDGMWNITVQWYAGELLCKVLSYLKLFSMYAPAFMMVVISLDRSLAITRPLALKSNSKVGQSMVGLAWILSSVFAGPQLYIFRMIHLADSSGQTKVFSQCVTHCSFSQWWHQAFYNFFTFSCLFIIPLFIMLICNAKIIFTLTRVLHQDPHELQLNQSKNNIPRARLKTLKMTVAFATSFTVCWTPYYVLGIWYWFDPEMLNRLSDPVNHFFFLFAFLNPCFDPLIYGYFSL
Chain of 5-hydroxytryptamine receptor 2A (Homo sapiens) (P28223 whole entry, looked up): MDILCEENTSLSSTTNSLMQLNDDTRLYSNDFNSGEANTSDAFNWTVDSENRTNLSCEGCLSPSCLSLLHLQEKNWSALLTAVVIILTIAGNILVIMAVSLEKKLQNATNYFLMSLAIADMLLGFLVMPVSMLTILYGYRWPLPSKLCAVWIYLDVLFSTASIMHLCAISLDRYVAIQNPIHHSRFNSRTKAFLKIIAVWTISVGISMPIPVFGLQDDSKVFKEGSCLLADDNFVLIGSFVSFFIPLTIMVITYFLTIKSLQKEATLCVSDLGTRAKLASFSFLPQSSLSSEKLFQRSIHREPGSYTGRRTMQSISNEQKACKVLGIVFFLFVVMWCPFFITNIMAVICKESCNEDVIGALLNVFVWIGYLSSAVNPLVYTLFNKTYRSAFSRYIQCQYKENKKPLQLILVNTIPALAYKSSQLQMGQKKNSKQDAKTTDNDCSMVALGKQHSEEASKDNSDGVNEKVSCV
Chain of KiSS-1 receptor (Homo sapiens) (Q969F8 whole entry, looked up): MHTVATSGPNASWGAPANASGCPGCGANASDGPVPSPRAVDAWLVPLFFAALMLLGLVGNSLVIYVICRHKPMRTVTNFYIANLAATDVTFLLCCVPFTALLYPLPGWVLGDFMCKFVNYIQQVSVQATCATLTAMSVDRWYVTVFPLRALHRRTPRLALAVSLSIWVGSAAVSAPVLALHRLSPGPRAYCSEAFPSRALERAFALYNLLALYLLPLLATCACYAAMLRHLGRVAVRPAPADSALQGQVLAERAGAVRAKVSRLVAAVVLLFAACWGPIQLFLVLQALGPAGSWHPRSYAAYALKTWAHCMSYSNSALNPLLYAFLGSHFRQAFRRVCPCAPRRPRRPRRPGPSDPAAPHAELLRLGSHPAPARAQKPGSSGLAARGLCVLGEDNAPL

Regarding `CCn1cc[n+](C)c1` (tested in a mixture with another compound), the Potency entry in assay [1], in assay [2], in assay [3], in assay [4], in assay [5] and in assay [6] was “inactive” each time. For the same compound, the Potency entry in [7], in assay [8], in [9], in [10], in assay [11] and in assay [12] was “inactive” each time. In addition, the Potency result in [13], in [14], in assay [15], in assay [16] and in [17] was “inactive” throughout.

With `C#CC(C)(C)O`, the Potency result in assay [1], in [2], in assay [3], in assay [4], in assay [5] and in assay [6] was “inactive” in each case. Also, the Potency result in assay [7], in assay [8], in [9], in assay [10], in assay [11] and in assay [12] was “inactive” throughout. Moreover, the Potency result in [13], in [14], in assay [15], in assay [18] and in assay [17] was “inactive” throughout.

In the case of `ClC(Cl)C(Cl)(Cl)Cl`, the Potency result in [1], in assay [2], in assay [3], in assay [4], in assay [5] and in [6] was “inactive” throughout. In addition, the Potency result in assay [7], in assay [8], in assay [9], in assay [10], in assay [11] and in [12] was “inactive” throughout. For the same compound, the Potency result in [13], in [14], in [15], in assay [16] and in assay [17] was “inactive” each time.

For the compound `CC(C)[C@]12CC(=O)[C@H](C)[C@H]1C2`, the Potency result in assay [1], in assay [2], in assay [3], in [4], in [5] and in assay [6] was “inactive” in each case. The Potency result in [7], in assay [8], in [9], in [10], in [11] and in assay [12] was “inactive” throughout. Moreover, the Potency result in [13], in assay [15], in [18], in [16] and in assay [17] was “inactive” throughout.

For `Clc1cccc2ccccc12`, the Potency result in [1], in assay [2], in assay [3], in assay [4], in assay [5] and in [6] was “inactive” in each case. Besides, the Potency entry in assay [7], in [8], in [9], in assay [10], in [11] and in [12] was “inactive” throughout. For the same compound, the Potency entry in [13], in assay [14] and in assay [17] was “inactive” in each case.

Consider `CNC(=O)O/N=C(/CSC)C(C)(C)C`, for which the Potency result in [1], in [2], in assay [3], in [4], in assay [5] and in assay [6] was “inactive” in each case. In addition, the Potency result in [7], in [8], in [9], in assay [10], in assay [11] and in assay [14] was “inactive” throughout. Besides, the Potency entry in [15], in assay [18], in assay [16] and in assay [17] was “inactive” each time.

Regarding `CCOP(=S)(S)OCC`, the Potency entry in assay [1], in [3], in [4], in assay [5], in assay [6] and in assay [7] was “inactive” throughout. Besides, the Potency result in assay [19], in assay [9], in [11], in assay [12], in assay [13] and in [14] was “inactive” each time. Besides, the Potency entry in assay [15], in assay [18], in [16] and in [17] was “inactive” each time. The Potency in [2] is 64.4 µM (active).
